# Dicer inh: inhibitors of Dicer pre-microRNA processing, primary screen, biochemical, cat-ELCCA, chemiluminescence; Endoribonuclease Dicer (Homo sapiens), Q9UPY3; 47,000 compounds, 6% hits; z-score at 25 µM; cat-ELCCA pre-miR-21 Dicer processing; hits give high values; in the data active = z-score above about 3, passing the limit was not always enough;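 also: plate controls were vehicle for no effect and no enzyme for full effect; higher signal means more uncleaved substrate so more Dicer inhibition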
# An asterisk follows results filed as active. The sample as a whole holds a higher share of hits than the screen did.
SMILES,Dicer inh
Cc1onc(-c2ccccc2)c1C(=O)OCC(=O)c1ccccc1,2
O=C(CSC(=S)NNc1ccccc1)c1ccc(Cl)cc1,3.1*
COc1cccc(C2C(C(=O)OC(C)C)=C(C)Nc3nc4ccccc4n32)c1 (configuration not stated),-1.6
CC1CCC2C(=O)N(c3ccc(C(C)(C)C)cc3)C(=O)C2C1 (configuration not stated),-0.98
Cn1c(/C=C/c2cccc3ccccc23)c([N+](=O)[O-])c(=O)n(C)c1=O,2.5
O=C(NCc1ccc2c(c1)OCO2)NC1CCCCC1,2.8
CCOc1ccc(Cl)cc1S(=O)(=O)NCc1ccccn1,0.45
CN(C)c1ccc(/C=C2/OC(=S)NC2=S)cc1,3.4*
CCOC(=O)C(O)(NC(=O)c1cccc(C)c1)C(F)(F)F (configuration not stated),-0.48
CCCOc1ccc(C2c3c(oc4ccc(F)cc4c3=O)C(=O)N2CCCN(C)C)cc1OCC (configuration not stated),-0.62
COCCCNC(=S)Nc1c(C)cccc1C,-1.4
Fc1cccc(Cl)c1Cn1nnc(-c2cc(C(F)(F)F)cc(C(F)(F)F)c2)n1,0.81
CCOC(=O)CSc1nc(C)c2cc(OC)ccc2n1,3.6*
CN(C(=O)Cn1nc(C(F)(F)F)c2c1CCCC2)c1ccccc1,3.8*
O=C(CSc1nnc(-c2ccc(Br)cc2)o1)NC1CCCCC1,1.5
CC1CCN(C2=CC(=O)OC23CCCCC3)CC1,-0.14
CSC(=NC#N)S/C=C/C(=O)c1cccc(Br)c1,-2.2
Cc1ccccc1Nc1nc(C2(C)CC(C(C)C)C(=O)O2)cs1 (configuration not stated),-0.01
Cc1ccc(S(=O)(=O)Nc2cc(Cl)c(O)c3ncccc23)cc1,8.6*
O=c1cc(-c2ccccc2)[nH]c2ccccc12,4*
FC(F)(F)c1cccc(N/N=C/c2cc(-c3ccccc3)c(C(F)(F)F)s2)c1,2.4
Cc1ccc(NC(=S)Nc2ccccc2C)c(C)c1,2.5
Oc1ccccc1C1=NN2C(C1)c1ccccc1OC2c1ccccc1 (configuration not stated),2.5
Cc1ccc(CN2CC34C=CC(O3)C(C(=O)OC(C)C)C4C2=O)cc1 (configuration not stated),0.5
COc1cccc(C2C(C(=O)OC3CCCCC3)=C(C)NC3=C2C(=O)CC(C)(C)C3)c1 (configuration not stated),0.37
SMILES,Dicer inh
COC(=O)C1=C(C)NC2=C(C(=O)CC(c3ccccc3Cl)C2)C1c1ccc(Br)cc1 (configuration not stated),-4.4
CCNC(=O)N(C)c1nncnc1C(=O)NC,4.5*
CCCNC(=O)NCCN1CCNC1=O,-0.07
Cc1nnc(Nc2cccc(Cl)c2C)s1,3.4*
CN(C(=O)CN1CCOCC1)n1cnc2ccsc2c1=O,0.08
CCOC(=O)c1ccc2nc(C(F)(F)F)nc(N3CC(C)OC(C)C3)c2c1 (configuration not stated),-1.6
Cc1cc2c(cc1C)C(c1ccc(F)c(Br)c1)CC(=O)N2 (configuration not stated),0.83
CC(=O)N1c2ccccc2NC2=C(C(=O)CC(C)(C)C2)C1c1c(F)cccc1Cl (configuration not stated),0.59
Cc1ccc(OCCSc2nc3ncnc(N)c3[nH]2)c(C(C)C)c1,3.6*
COCCN1C(=O)C(=O)/C(=C(\O)c2ccc(OC)c(C)c2)C12C(=O)N(C)c1ccccc12 (configuration not stated),3.2*
CS(=N)(=O)c1ccc(Oc2cccc(F)c2C#N)cc1 (configuration not stated),-0.46
CN(C)c1ccc(/C=C/c2nc3ccccc3c(=O)[nH]2)cc1,5.5*
Clc1ccc(CN2CCCN(c3ncnc4scc(-c5ccccc5)c34)CC2)cc1Cl,-0.88
CCCCNC(=O)N(C)c1nncnc1C(=O)NC,-0.1
O=C(CSc1nc2ccccc2nc1N1CCCC1)Nc1ccc(Cl)cc1,2.5
Cc1cc(C)c(S(=O)(=O)N2CCN(Cc3ccc4c(c3)OCO4)CC2)cc1C,5.2
CCOc1ccsc1NC(=O)Nc1ccc(OC(F)(F)F)cc1,-1.4
N=C(N)SCc1c(F)cccc1Cl,0.92
COc1ccc(-c2cc(-c3ccccc3O)[nH]n2)cc1,4.6*
CN1CCN2c3ccccc3Cc3ccccc3C2C1 (configuration not stated),-0.38
O=C(Nc1nc2n(n1)C(c1ccc(F)cc1)C=C(c1ccc(Cl)cc1)N2)c1cccs1 (configuration not stated),17*
COc1ccc(-c2nnc3c4ccccc4c(C)nn23)cc1S(=O)(=O)NC(C)(C)CO,2.9
Cn1c(Oc2ccc(F)cc2)nc2c1c(=O)n(Cc1ccccc1)c(=O)n2C,0.4
COC(=O)C1=C(C(=O)c2ccc(C)cc2)C(c2cc(OC)ccc2OC)n2nnnc2N1 (configuration not stated),0.35
O=C(O)c1cc2nc(-c3ccc4c(c3)OCO4)cc(C(F)(F)F)n2n1,-2
SMILES,Dicer inh
COc1ccc(C2c3c(oc4ccc(F)cc4c3=O)C(=O)N2CCCN2CCOCC2)cc1 (configuration not stated),0.17
O=C1c2cccc3c(Sc4ccccc4)ccc(c23)C(=O)N1CCc1ccccn1,0.73
C[C@]12CCC(=O)C=C1CC[C@@H]1[C@@H]2CC[C@@]2(C)[C@H]1CC[C@]2(O)C(=O)CO,3.3*
Clc1ccc(Sc2c(-c3ccccc3)nc3sccn23)cc1,0.4
Cc1ccc(C(C)NC(=O)C(=O)Nc2cccc(C(F)(F)F)c2)c(C)c1 (configuration not stated),-2
CCN1C(=O)C2(/C(=C(/O)c3ccc(C)c(F)c3)C(=O)C(=O)N2CCOC)c2ccccc21 (configuration not stated),8.7*
CC1CC(C)(C)N(C(=O)NC2CCCCC2)c2ccccc21 (configuration not stated),2.5
CCCCc1n(CC(=O)c2ccccc2)c2ccccc2[n+]1C,0.12
COCCOC(=O)C1=C(C)NC2=C(C(=O)CCC2)C1c1ccc(F)c(F)c1 (configuration not stated),28
CSc1nnc2c(n1)OC(c1ccc(C)cc1)Nc1ccccc1-2 (configuration not stated),-0.71
Cc1ccc(OCC(O)CN2C(=O)NC(C)(C)C2=O)cc1 (configuration not stated),1.3
CC(=O)Oc1ccc2c(c1)C(=O)c1cc(OC(C)=O)ccc1-2,6.2*
CCN(C(=O)c1ccccc1)c1cccc2ccccc12,-1.2
N#CC(=Nc1ccc(C2CCCCC2)cc1)C1=C(O)c2ccccc2C1=O,1.7
Cc1sc2nc(-c3ccccc3)oc(=O)c2c1C,1.5
N=c1c2cnn(-c3ccccc3)c2ncn1/N=C/c1ccc(Cl)cc1Cl,0.21
COc1ccc(-c2cc(OC(=O)c3ccc(Cl)cc3)c3c(C)oc(C)c3c(=O)c2)cc1,1.7
CCOC(=O)CSc1nc(N2CCOCC2)c2c(c1C#N)CC(C)(C)OC2,-1.3
O=C(Oc1ccc(Cl)c2cccnc12)N1CCOCC1,-1.1
CCCOc1ccc(N2C(=O)CC(SCCN)C2=O)cc1 (configuration not stated),-0.11
Cc1cc(NCc2ccc3c(c2)OCO3)ccc1Br,3.8*
Cc1cc(Oc2ccc(=O)n(C)n2)nc(SCC(N)=O)n1,0.67
COc1ccc(CN2COc3ccc(F)cc3C2)cc1,0.47
CCNc1nc(SCc2ccc([N+](=O)[O-])cc2)nc2nc(N(CC)CC)ncc12,0.13
OC1=C(O)c2nc3cc(F)ccc3nc21,3.1*
COc1ccccc1OCCn1cc(C(=O)O)c2ccccc21,-0.73
O=C1c2ccccc2C(=O)N1CNC(Cc1ccccc1)c1ccccc1 (configuration not stated),12

# Screening data (PubChem BioAssay)
